Results filed as inconclusive are left out. Activity calls are given as the source filed them. The call rests on the fitted dose curve; in most records, active means well fitted activation curve with a large enough effect; inconclusive means small, poorly fitted or top-dose-only effect; inactive means no such curve, though single readings can be large or run the other way.

This note sets out measurements from PubChem BioAssay (NCATS).
Potency means the concentration at half of the fitted maximal effect.

The target in this assay is Cellular tumor antigen p53 (Homo sapiens) (UniProt P04637). Briefly: Primary qHTS for small molecule compounds that upregulate eGFP-tagged delta133p53alpha (in N-terminal) cells. (AID 2060322). Further: nearly all actives have a fitted effect of over 75% in size.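 On activation: cells pre-induced with doxycycline then dosed without doxycycline; series mostly up to about 56 µM; 0% = DMSO vehicle and 100% = reference activator.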 The note with it: NCI-H358 eGFP-delta133p53alpha fluorescence, 24 h; activation: stronger effect = higher value. The method, boiled down: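 NCI-H358 cells pre-induced 24 h with 10 ng/ml doxycycline for eGFP-delta133p53alpha, plated dox-free and exposed 24 h at 37C to titrated compounds. Fixed, Hoechst-stained; gated GFP peak intensity by laser scanning cytometry, normalized to DMSO (0%) and 57.5 uM 5-azacytidine (100%).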
Sequence of Cellular tumor antigen p53 (Homo sapiens) (P04637 whole entry, looked up): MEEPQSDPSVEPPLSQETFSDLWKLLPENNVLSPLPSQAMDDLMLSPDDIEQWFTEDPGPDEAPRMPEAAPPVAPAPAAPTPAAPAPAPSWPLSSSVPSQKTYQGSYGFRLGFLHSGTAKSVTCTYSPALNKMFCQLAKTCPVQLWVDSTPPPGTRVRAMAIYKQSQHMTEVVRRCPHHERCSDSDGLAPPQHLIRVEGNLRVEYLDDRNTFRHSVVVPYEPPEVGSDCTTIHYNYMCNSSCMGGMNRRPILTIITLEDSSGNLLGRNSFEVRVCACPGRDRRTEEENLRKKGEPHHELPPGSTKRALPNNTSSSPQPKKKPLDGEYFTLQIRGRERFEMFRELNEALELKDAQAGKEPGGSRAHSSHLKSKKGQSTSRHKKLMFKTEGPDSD
As to `COC(=O)c1ccc(N2CCN(C)CC2)c(NC(=O)c2cccc(OC)c2)c1`, the activation is 9% (inactive). In the case of `CC(O)/C=C/C1OC(=O)CC1Nc1ccc(C(=O)O)cc1` (stereo not given), the activation is -6.11% (inactive).

For `COc1cc(C(C)=O)ccc1O[C@@H]1O[C@H](CO[C@@H]2OC[C@@H](O)[C@H](O)[C@H]2O)[C@@H](O)[C@H](O)[C@H]1O`, the activation was 9.16% (inactive). Same read-out and setting: under `COC(=O)CCSCc1ccc(-c2onc(C)c2NC(=O)OC(C)c2ccccc2Cl)cc1` (stereo not given) stands -5.25% (inactive); under `C[C@@H]1O[C@@H](O[C@H]2[C@H](O[C@H]3CC[C@@]4(C)C(CC[C@]5(C)C4C=C[C@]46OC[C@@]7(CCC(C)(C)C[C@H]74)[C@@H](O[C@@H]4O[C@@H](C)[C@H](O)[C@@H](O)[C@H]4O)C[C@]65C)[C@]3(C)CO)O[C@H](CO)[C@@H](O)[C@@H]2O[C@@H]2O[C@H](CO)[C@@H](O)[C@H](O)[C@H]2O)[C@H](O)[C@H](O)[C@H]1O` (stereo not given in full), 0% (inactive); under `CCNC(=O)Nc1ccc(-c2nc3c(c(N4CCOCC4C)n2)CCN(C2COC2)C3)cc1` (stereo not given), 12.4% (inactive). Take `CC(=O)C1=CCC2C3CCC4CC(O[C@@H]5O[C@H](CO)[C@@H](O[C@@H]6O[C@@H](C)[C@H](O)[C@@H](O)[C@H]6O)[C@H](O)[C@H]5O[C@@H]5O[C@H](CO)[C@@H](O)[C@H](O)[C@H]5O)CCC4(C)C3CCC12C` (stereo not given in full): the activation is -10.7% (inactive). Regarding `COc1cc(/C=C/C(=O)O)ccc1O[C@@H]1O[C@H](CO)[C@@H](O)[C@H](O)[C@H]1O[C@@H]1OC[C@](O)(CO)[C@H]1O`, the activation is -13% (inactive). For the molecule `CC1OC(OC2CCC3(C)C(CCC4(C)C3CC=C3C5CC(C)(C)CCC5(C(=O)OC5OC(CO)C(O)C(O)C5O)CCC34C(=O)O)C2(C)C)C(O)C(O)C1O` (stereo not given), the activation was 0.763% (inactive). On the same count and under the same terms, under `COc1c2c(c(C)c3c1C(=O)OC3)O[C@@]1(C)CC(O)C(C(C)(C)O)[C@](C)(CCC(=O)O)[C@H]1C2` (stereo not given in full) stands -9.16% (inactive); under `C=C1CC2(C(=O)O)CC1CCC2C1(C)CCCC2(C)C(=O)OC(O)C21` (stereo not given), -6.87% (inactive). With `COc1cc2c(c(OC)c1O)C(c1ccc(O)cc1)C1C(=O)OC3C(COC(=O)C1=C2)OC(CO)(OC1OC(COC(=O)/C=C/c2ccc(OC4OC(C)C(O)C(O)C4O)cc2)C(O)C(O)C1O)C3O` (stereo not given), the activation was 23.2% (inactive). With `CCOc1nc(NC(=O)Cc2cc(OC)ccc2OC)cc(N)c1C#N`, the activation was 15% (inactive). The same measure, in the same setting: under `COc1ccc(/C=C/C(=O)O[C@@H]2[C@@H](O)[C@@H](O)[C@H](O[C@H]3[C@@H]4C=CO[C@@H](O[C@@H]5O[C@H](CO)[C@@H](O)[C@H](O)[C@H]5O)[C@@H]4[C@@]4(CO)O[C@@H]34)O[C@H]2C)cc1` stands -16% (inactive); under `CC1=C2C(O)C(=O)OC(c3ccoc3)C2(C)CCC1O` (stereo not given), -16% (inactive); under `O=S(=O)(c1ccccc1)N(CC(F)(F)F)c1ccc(C(O)(C(F)(F)F)C(F)(F)F)cc1`, -3.67% (inactive). On to `CC1=CC(=O)[C@@]2(C(C)C)C[C@@H]12`, for which the activation is 17.7% (inactive).

As for `CC1=C(CO)C2(C)CCCC(C)(C)C2C(O)C1O` (stereo not given), the activation was 11.6% (inactive). Consider `CC1(C)C(=O)N2c3ccccc3C(O)(CC(C(=O)O)n3cnc4ccccc4c3=O)C2N1O` (stereo not given), for which the activation was 16% (inactive). For `CC1(C)CCCC2(C)C(CO)C3CCC2C31` (stereo not given), the activation is 24.1% (inactive). Take `CC(C)=CCC/C(C)=C/CO[C@@H]1O[C@H](CO[C@@H]2O[C@@H](CO)[C@H](O)[C@H]2O)[C@@H](O)[C@H](O)[C@H]1O`: the activation was -29.5% (inactive). Still for that read-out and setting: the result for `O=c1[nH]c2ccc(C#CCN3CCC(Cc4ccccc4)CC3)cc2[nH]1` reads -3.57% (inactive).

Regarding `CCC(CC)C(=O)Nc1sc2c(c1C#N)CCC(C(C)(C)CC)C2` (stereo not given), the activation is -3.34% (inactive). Regarding `CC1CCC2(NC1)OC1CC3C4CC=C5CC(O[C@@H]6O[C@H](CO)[C@@H](O[C@@H]7O[C@@H](C)[C@H](O)[C@@H](O)[C@H]7O)[C@H](O)[C@H]6O[C@@H]6O[C@@H](C)[C@H](O)[C@@H](O)[C@H]6O)CCC5(C)C4CCC3(C)C1C2C` (stereo not given in full), the activation is 16.8% (inactive). On the same count and under the same terms, under `CC1C(=O)OCC2=CC[N+]3([O-])CCC(OC(=O)C(C)(O)C1(C)O)C23` (stereo not given) stands 24.1% (inactive).

With `O=C(c1ccc2nccnc2c1)N1CCCCC1`, the activation is -11% (inactive). As to `Cc1ccc(S(=O)(=O)n2ccc(-c3c(-c4ccc(Cl)cc4)noc3C)n2)cc1`, the activation was -18.8% (inactive). As for `CC[C@H](C)[C@H](NC(=O)[C@H](Cc1ccc(O)cc1)NC(=O)[C@@H](N)C(C)C)C(=O)N[C@@H](Cc1cnc[nH]1)C(=O)N1CCC[C@H]1C(=O)N[C@@H](Cc1ccccc1)C(=O)O`, the activation is 0.333% (inactive). On the same count and under the same terms, the result for `CCC(C)/C=C(C)/C=C/C1=CC2=C(Cl)C(=O)C(C)(OC(C)=O)C(=O)C2=CN1C(CCCN=C(N)N)C(=O)O` (stereo not given) reads 16% (inactive); that for `Cc1ccc(S(=O)(=O)N2CCC[C@H]2c2ccc(F)cc2)cc1`, 8.93% (inactive); that for `C=C[C@H]1[C@H](O[C@@H]2O[C@H](CO)[C@@H](O)[C@H](O)[C@H]2O)OC=C(C(=O)OC)[C@H]1C/C=C(/C=O)[C@@H]1C(C(=O)OC)=CO[C@@H](O[C@@H]2O[C@H](CO)[C@@H](O)[C@H](O)[C@H]2O)[C@@H]1C=C`, -22.1% (inactive). Take `CC12CC(c3ccoc3)OC(=O)C1CCC1(C)C2CCC(O)C1(C)O` (stereo not given): the activation is 23.7% (inactive). As for `CCCOc1ccc(S(=O)(=O)N2CCN(CCO)CC2)cc1-c1nc2c(CCC)cn(CC)c2c(=O)[nH]1`, the activation is -0.893% (inactive). On to `COC(=O)C1C(c2ccc(O)cc2)C(C(=O)OC)C1c1ccc(O)cc1` (stereo not given), for which the activation is -16.1% (inactive). For `Cc1ccc2c(Nc3ccc(Cl)cc3)nccc2c1Nc1ncccc1-c1ncnc2nc[nH]c12`, the Potency was 9.53 µM (active). For `C[C@@H]1O[C@@H](O[C@H]2CC[C@@]3(C)C(CC[C@]4(C)C3CC=C3[C@@H]5CC(C)(C)CC[C@]5(C(=O)O[C@@H]5O[C@H](CO)[C@@H](O)[C@H](O)[C@H]5O)CC[C@]34C)[C@]2(C)CO)[C@H](O)[C@H](O[C@@H]2O[C@H](CO)[C@@H](O)[C@H](O)[C@H]2O)[C@H]1O` (stereo not given in full), the activation was -6.11% (inactive). On the same count and under the same terms, the result for `CC(C)CCC1(O)C(=O)C(C)(C)C(O[C@@H]2O[C@H](CO)[C@@H](O)[C@H](O)[C@H]2O)C(C)(C)C1O` (stereo not given in full) reads 12.5% (inactive); that for `C[C@H]1/C=C/C=C/C=C/C=C/C=C/[C@@H](O)[C@H](C(=O)O)[C@H](O)C[C@H](O)CCC[C@H](O)C[C@H](O)C[C@H](O)[C@@H](C)C(=O)O[C@@H]1C`, 13.7% (inactive). For `C/C=C(\C)C(=O)O[C@@H](C)[C@H]1CC[C@]2(O)C3CCC4C[C@@H](OC5CC(OC)C(OC6CC(OC)C(OC7CC(OC)C(OC8OC(C)C(OC9OC(CO)C(O)C(O)C9O)C(OC)C8O)C(C)O7)C(C)O6)C(C)O5)CC[C@]4(C)C3[C@H](O)[C@@H](O)[C@]12C` (stereo not given in full), the activation is 8.04% (inactive).

Regarding `OC[C@H]1O[C@@H](OCCc2ccc(O)cc2)[C@H](O)[C@@H](O)[C@@H]1O`, the activation was -13.7% (inactive).
